Experimental data as given in PubChem BioAssay (NCATS).
Where “and” joins values, the source holds several entries; their conditions need not be identical. Identical values can stand only once. Results filed as inconclusive are left out. Where a structure was tested more than once in an assay, its records may differ in their call. Calls of active or inactive are those of the source. Unless noted, the call rests on the fitted dose curve; in most records, active means well fitted curve in the direction sought with a large enough effect; inconclusive means small, poorly fitted or top-dose-only effect, or another doubt; inactive means no such curve, though single readings can be large; an effect the other way counts as inactive or inconclusive.

Columns and labels:
[1] = tested on: Zika virus NS2B-NS3 protease; assay: Primary screen GU AMC qHTS for Zika virus inhibitors (AID 1347154);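 further: 0% = no-inhibitor control and -100% = no-enzyme control; nearly all actives have a fitted effect of over 70% in size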
In short: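 Unlinked Zika NS2B hydrophilic domain/NS3 protease domain noncovalent complex (25 nM final) in 10 mM Tris-HCl pH 8.0, 0.01% Tween 20, with AMC peptide substrate. Fluorescence (ex 340, em 450 nm) change over 15 min, room temperature; percent inhibition fitted to 4-parameter Hill equation.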

[2] = Primary qHTS for small molecule stabilizers of the endoplasmic reticulum resident proteome: Secreted ER Calcium Modulated Protein (SERCaMP) assay (AID 1508630); further: potency means the concentration at half of the fitted maximal effect
In short: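 The SH-SY5Y reporter protocol was run at 3 concentrations up to 38.3 uM (primary) or 11 concentrations (follow-up): 16 h compound, 100 nM thapsigargin for 4 h, then extracellular luciferase luminescence.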

[3] = AP1 Signaling Pathway (AID 357; active means well fitted curve in either direction with a large enough effect, not every such curve was filed as active;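 further: ME-180 reporter cells stimulated with EGF at its EC50 level; on the % scale 0 is the no-effect control and ±100 the full control effect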); details: ME-180 AP-1-bla reporter, EGF-induced, beta-lactamase ratio, 5 h
In short: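 AP-1-bla ME-180 cells, Opti-MEM + 0.5% dialyzed FBS, plated overnight 37 °C. Cpd titration + EC50 EGF, 5 h 37 °C. CCF4 2.5 h RT; ex 405, em 460/530 ratio → %activity, AC50.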

[4] = biological target: Cytochrome P450 1A2 (Homo sapiens) (UniProt P05177); assay: p450-cyp1a2 (AID 410; calls by dose curve; further: potency means the concentration at half of the fitted maximal effect;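 on activity change, negative = inhibition: -100% = full effect of reference inhibitor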)
Chain of Cytochrome P450 1A2 (Homo sapiens) (P05177 whole entry, looked up): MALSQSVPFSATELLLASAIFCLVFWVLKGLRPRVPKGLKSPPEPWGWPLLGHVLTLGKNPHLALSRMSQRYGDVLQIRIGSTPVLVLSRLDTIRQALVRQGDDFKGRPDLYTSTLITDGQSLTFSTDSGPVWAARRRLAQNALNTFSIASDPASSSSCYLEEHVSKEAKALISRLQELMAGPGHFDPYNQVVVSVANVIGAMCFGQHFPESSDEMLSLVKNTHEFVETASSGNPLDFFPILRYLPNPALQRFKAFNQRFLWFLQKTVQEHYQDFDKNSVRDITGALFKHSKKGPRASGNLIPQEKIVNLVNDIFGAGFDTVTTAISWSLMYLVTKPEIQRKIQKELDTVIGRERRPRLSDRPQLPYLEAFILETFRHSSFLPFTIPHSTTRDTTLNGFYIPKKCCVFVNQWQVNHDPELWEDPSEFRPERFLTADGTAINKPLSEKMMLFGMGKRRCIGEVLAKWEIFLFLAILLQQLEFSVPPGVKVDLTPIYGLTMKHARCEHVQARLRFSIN
In short: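 Luminescent demethylation readout: Luciferin-ME (100uM, equal to Km) turned over by 20nM CYP1A2 for 60 min at room temperature after NADPH regeneration addition, following 10 min compound preincubation. Normalization used 57 uM furafylline as full inhibition.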

[5] = NFAT Signaling Pathway (AID 444; active means well fitted curve in either direction with a large enough effect, not every such curve was filed as active;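 further: carbachol stimulus at about its EC50 of 1 µM final; on the % scale 0 is the no-effect control and ±100 the full control effect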); details: Jurkat NFAT-bla M1, carbachol, beta-lactamase ratio, 5 h
In short: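 Jurkat cells carrying an NFAT-driven β-lactamase reporter and co-transfected muscarinic M1 receptor were treated with compound plus carbachol (1 uM final, an EC50 level) for 5 h at 37 °C. CCF4 loading followed for 1 h at RT; 460/530 nm ratio gave %activity.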

[6] = Stat Signaling Pathway (AID 446; active means well fitted curve in either direction with a large enough effect, not every such curve was filed as active;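 further: ME-180 cervical cancer cells given 40 pM IL-6 alongside compound; SIE-controlled beta-lactamase reporter measured as 460/530 nm FRET emission ratio; on the % scale 0 is the no-effect control and ±100 the full control effect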); details: ME-180 (cervical carcinoma) SIE beta-lactamase reporter, IL-6 stimulated, 5 h
In short: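 Overnight-plated ME-180 cells bearing a STAT Inducible Element beta-lactamase reporter; 5 h co-exposure to compound and 40 pM IL-6; values normalized to 300 pM IL-6 and 125 nM JAK inhibitor controls.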

[7] = biological target: Glucocorticoid receptor (Homo sapiens) (UniProt P04150); assay: GR-GFP Redistribution (AID 450;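 active means compounds whose dose series gives a full or clear partial fitted curve of increased nuclear translocation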; further: potency means the concentration at half of the fitted maximal effect); details: U2OS GR-GFP nuclear translocation, laser cytometry, 2 h
Chain of Glucocorticoid receptor (Homo sapiens) (P04150 whole entry, looked up, the tested form may be a part): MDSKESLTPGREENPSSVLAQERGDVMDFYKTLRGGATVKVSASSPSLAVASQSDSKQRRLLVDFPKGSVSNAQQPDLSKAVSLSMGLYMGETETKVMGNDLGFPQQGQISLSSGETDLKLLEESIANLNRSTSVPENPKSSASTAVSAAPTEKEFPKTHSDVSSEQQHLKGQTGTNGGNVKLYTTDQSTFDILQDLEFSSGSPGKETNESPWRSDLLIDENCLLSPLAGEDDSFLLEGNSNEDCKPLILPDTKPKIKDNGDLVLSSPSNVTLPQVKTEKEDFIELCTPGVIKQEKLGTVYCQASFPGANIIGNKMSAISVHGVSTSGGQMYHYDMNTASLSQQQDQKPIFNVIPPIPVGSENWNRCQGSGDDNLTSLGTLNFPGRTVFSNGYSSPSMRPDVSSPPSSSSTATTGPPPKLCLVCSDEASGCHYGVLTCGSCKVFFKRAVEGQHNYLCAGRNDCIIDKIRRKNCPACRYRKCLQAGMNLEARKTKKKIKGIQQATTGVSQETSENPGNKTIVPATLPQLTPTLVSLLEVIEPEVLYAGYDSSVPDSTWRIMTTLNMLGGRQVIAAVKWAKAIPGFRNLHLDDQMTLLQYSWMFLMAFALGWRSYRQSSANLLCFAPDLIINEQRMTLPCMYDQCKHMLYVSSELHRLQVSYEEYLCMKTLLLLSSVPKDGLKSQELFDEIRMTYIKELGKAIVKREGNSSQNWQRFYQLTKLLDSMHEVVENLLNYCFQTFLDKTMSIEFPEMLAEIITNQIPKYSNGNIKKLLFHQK

[8] = biological target: Glucocorticoid receptor (Homo sapiens) (UniProt P04150); assay: GR-EFC Redistribution (AID 451; calls by dose curve; further: potency means the concentration at half of the fitted maximal effect); details: CHO-K1 GR-EFC translocation, beta-gal luminescence, 2 h
In short: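 CHO-K1 cells stably expressing nuclear-localized β-gal enzyme acceptor and GR fused C-terminally to the enzyme donor fragment; ligand-driven nuclear translocation restores β-gal by complementation. Compounds titrated up to 46 uM final, 2 h at 37 °C; luminescence read.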

[9] = biological target: Mitogen-activated protein kinase 10 (Mus musculus) (UniProt Q61831); assay: JNK3 AlphaScreen Assay (AID 530; active means well fitted curve in either direction with a large enough effect, not every such curve was filed as active;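 further: kinase came from lysate of stimulated human HepG2 cells; signal reports phosphorylation of biotinylated GST-cJun 1-79 at Ser73 with 10 µM ATP; on the % scale 0 is the no-effect control and ±100 the full control effect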)
In short: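 Phosphorylation of biotinylated GST-cJun(1-79) at Ser73 is measured by AlphaScreen proximity luminescence. Enzyme is JNK3 in HepG2 lysates activated with interleukin-1beta and tumor necrosis factor alpha; ATP is 10 uM final.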

[10] = biological target: 3',5'-cyclic-AMP phosphodiesterase 4B (Homo sapiens) (UniProt Q07343); assay: qHTS Assay for Inhibitors of PDE-IV (AID 607; active means well fitted activation curve with a large enough effect in the main read-out, with a control signal flat, not every such curve was filed as active; further: % of control where 0% means no effect)
Chain of 3',5'-cyclic-AMP phosphodiesterase 4B (Homo sapiens) (Q07343 whole entry, looked up): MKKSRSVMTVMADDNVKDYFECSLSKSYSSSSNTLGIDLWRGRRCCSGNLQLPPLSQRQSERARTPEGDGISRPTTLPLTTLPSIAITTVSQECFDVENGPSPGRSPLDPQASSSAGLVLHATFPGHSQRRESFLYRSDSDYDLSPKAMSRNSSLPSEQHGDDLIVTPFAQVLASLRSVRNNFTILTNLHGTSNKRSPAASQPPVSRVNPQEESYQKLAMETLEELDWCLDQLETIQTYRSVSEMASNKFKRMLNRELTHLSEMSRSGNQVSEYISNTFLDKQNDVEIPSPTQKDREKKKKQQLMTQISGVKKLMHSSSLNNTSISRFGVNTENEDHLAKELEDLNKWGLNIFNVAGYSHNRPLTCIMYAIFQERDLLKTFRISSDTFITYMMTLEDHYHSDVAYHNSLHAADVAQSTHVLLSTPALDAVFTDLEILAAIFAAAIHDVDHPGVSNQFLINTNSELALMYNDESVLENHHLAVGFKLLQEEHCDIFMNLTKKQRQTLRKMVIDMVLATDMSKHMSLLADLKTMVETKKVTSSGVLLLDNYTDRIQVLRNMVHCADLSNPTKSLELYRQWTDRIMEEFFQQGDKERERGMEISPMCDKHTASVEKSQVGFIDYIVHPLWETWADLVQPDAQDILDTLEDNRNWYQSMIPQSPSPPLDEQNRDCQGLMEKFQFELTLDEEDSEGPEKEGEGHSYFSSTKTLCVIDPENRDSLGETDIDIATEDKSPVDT
In short: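 Live HEK293 cells with a modified cyclic nucleotide-gated (CNG) channel report intracellular cAMP via membrane-potential dye fluorescence (ex 535/em 590 nm). Endogenous PDE-IV was targeted. Compounds were tested at up to 22.9 uM final; RO 20-1724 100 uM served as control.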

[11] = qHTS Assay for Lipid Storage Modulators (AID 1519; calls by dose curve); details: Drosophila S3 cells, BODIPY lipid droplet/cell ratio, laser cytometry, cells loaded with oleic acid
In short: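 Cells seeded at 5,000 per well were treated with compounds over a concentration series and loaded with oleic acid (400 uM, as added). Lipid droplet fluorescence (488 nm excitation, 500-530 nm channel) was read by laser-scanning cytometry and normalized to 20 uM Triacsin C.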

[12] = biological target: Ubiquitin carboxyl-terminal hydrolase 1 (Homo sapiens) (UniProt O94782); assay: Inhibitors of USP1/UAF1: Pilot qHTS (AID 504865);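 further: rhodamine fluorescence freed from ubiquitin-rhodamine substrate followed over time; top concentration of the series differs between compounds; on the % scale 0 is the no-effect control and ±100 the full control effect; nearly all actives have a fitted effect of over 35% in size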
Chain of Ubiquitin carboxyl-terminal hydrolase 1 (Homo sapiens) (O94782 whole entry, looked up): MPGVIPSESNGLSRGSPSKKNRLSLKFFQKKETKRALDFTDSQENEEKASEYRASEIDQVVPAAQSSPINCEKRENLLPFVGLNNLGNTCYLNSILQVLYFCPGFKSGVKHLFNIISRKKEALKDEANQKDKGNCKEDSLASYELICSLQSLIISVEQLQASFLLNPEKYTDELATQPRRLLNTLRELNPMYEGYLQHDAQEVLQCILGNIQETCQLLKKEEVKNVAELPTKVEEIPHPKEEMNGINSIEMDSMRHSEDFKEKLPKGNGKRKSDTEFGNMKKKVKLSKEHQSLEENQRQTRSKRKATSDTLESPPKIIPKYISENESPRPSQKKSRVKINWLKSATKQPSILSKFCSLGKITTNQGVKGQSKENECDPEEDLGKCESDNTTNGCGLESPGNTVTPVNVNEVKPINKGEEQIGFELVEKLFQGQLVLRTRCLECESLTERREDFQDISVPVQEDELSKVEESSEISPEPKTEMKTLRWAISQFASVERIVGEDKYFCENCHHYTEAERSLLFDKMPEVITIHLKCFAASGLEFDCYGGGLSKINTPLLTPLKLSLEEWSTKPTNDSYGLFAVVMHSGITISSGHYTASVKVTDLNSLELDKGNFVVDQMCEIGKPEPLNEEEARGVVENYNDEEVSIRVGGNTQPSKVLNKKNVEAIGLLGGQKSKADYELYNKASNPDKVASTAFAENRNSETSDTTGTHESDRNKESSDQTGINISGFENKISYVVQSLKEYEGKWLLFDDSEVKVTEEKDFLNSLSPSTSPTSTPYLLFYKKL
In short: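 In 50mM HEPES pH 7.8 containing 0.5mM EDTA, 1mM TCEP, 0.1 mg/ml BSA and 0.01% Tween-20, 1nM USP1/UAF1 is exposed to compound for 15 min, then Ub-Rho (150nM final) is added and fluorescence is read over time.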

[13] = biological target: DNA dC->dU-editing enzyme APOBEC-3G (Homo sapiens) (UniProt Q9HC16); assay: qHTS for inhibitors of Vif-A3G interactions: Validation (AID 588379); further: 0% is about no effect
Chain of DNA dC->dU-editing enzyme APOBEC-3G (Homo sapiens) (Q9HC16 whole entry, looked up): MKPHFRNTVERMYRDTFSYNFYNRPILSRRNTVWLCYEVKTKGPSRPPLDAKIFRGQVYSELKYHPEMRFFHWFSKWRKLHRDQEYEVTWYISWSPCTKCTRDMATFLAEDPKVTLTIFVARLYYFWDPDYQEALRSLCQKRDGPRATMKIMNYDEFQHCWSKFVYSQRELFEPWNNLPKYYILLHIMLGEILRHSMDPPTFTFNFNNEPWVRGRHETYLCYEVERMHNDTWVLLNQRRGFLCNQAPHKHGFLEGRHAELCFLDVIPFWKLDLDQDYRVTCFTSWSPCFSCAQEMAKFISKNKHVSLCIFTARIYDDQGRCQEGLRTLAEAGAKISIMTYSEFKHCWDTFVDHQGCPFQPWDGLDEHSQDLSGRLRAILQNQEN
In short: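 Yellow fluorescence (Ex 488, Em 500-530) of Vif-coexpressing HeLa A3G-eYFP cells, scanned by Acumen cytometer, reports blocked A3G degradation. Cells plated at 700/well overnight at 37 deg C before compound addition, then a further overnight compound incubation at 37 deg C.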

[14] = biological target: Cytochrome P450 3A4 (Homo sapiens) (UniProt P08684); assay: qHTS Assay for Inhibitors and Substrates of Cytochrome P450 3A4 (AID 884); further: on the % scale 0 is the no-effect control and ±100 the full control effect; nearly all actives have a fitted effect of over 50% in size
Chain of Cytochrome P450 3A4 (Homo sapiens) (P08684 whole entry, looked up): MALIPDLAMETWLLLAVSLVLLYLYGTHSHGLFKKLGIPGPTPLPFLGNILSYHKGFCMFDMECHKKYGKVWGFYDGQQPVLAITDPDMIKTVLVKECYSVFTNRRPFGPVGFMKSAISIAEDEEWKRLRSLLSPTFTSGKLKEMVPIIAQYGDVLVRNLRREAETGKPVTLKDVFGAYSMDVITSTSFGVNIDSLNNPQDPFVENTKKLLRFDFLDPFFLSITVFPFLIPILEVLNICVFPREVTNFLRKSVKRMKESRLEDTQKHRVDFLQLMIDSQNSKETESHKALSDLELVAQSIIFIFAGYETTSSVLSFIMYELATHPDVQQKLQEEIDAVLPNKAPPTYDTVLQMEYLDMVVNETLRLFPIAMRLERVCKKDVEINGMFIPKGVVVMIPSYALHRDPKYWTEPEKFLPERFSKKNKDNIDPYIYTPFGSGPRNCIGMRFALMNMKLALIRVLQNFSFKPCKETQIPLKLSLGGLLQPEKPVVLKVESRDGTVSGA
In short: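 Luminescent readout of luciferin produced by CYP3A4 (20 nM) dealkylation of Luciferin-PPXE, 25 uM (its KM). NADPH-driven reaction ran 60 min at RT after 10 min compound preincubation; data scaled to 57 uM ketoconazole as 100% inhibition.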

[15] = biological target: Cytochrome P450 2D6 (Homo sapiens) (UniProt P10635); assay: qHTS Assay for Inhibitors and Substrates of Cytochrome P450 2D6 (AID 891);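 further: luciferin methyl ether substrate demethylated by CYP2D6 with NADPH regeneration; on the % scale 0 is the no-effect control and ±100 the full control effect; nearly all actives have a fitted effect of over 60% in size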
Chain of Cytochrome P450 2D6 (Homo sapiens) (P10635 whole entry, looked up): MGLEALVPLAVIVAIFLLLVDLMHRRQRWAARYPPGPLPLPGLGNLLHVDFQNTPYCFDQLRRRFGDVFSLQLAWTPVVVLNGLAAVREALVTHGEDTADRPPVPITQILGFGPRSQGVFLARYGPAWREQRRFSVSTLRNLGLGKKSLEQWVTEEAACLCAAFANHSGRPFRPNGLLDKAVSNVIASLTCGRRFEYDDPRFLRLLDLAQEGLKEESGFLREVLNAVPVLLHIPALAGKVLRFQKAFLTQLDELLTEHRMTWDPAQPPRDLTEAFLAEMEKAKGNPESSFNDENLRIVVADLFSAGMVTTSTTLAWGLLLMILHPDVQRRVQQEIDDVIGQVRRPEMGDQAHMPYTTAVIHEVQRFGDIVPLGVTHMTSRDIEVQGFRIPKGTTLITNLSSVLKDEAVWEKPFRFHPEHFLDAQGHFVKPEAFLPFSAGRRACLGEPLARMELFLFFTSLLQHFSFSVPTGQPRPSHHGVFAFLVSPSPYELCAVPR
In short: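 Luminescent read-out of luciferin formed by 5 nM human CYP2D6 demethylating 30 uM Luciferin-ME EGE (Km level) over 60 min at room temperature after NADPH regeneration addition. Data normalized to full inhibition by 1.43 uM quinidine.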

[16] = biological target: Cytochrome P450 2C19 (Homo sapiens) (UniProt P33261); assay: qHTS Assay for Inhibitors and Substrates of Cytochrome P450 2C19 (AID 899); further: on the % scale 0 is the no-effect control and ±100 the full control effect; nearly all actives have a fitted effect of over 60% in size
Chain of Cytochrome P450 2C19 (Homo sapiens) (P33261 whole entry, looked up): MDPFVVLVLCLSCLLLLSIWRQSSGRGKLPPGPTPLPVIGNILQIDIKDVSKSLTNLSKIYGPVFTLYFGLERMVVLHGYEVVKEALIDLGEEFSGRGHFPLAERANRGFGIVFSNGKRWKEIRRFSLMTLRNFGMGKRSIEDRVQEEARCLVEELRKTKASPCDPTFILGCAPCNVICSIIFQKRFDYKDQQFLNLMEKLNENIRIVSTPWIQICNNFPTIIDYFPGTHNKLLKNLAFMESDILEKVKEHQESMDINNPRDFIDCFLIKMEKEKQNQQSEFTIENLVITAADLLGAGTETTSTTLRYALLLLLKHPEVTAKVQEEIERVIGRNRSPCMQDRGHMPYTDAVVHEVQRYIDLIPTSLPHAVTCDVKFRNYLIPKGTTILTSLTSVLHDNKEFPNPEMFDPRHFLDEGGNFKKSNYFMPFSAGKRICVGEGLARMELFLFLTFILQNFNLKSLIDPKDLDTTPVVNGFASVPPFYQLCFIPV
In short: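 In 50mM KPO4, the reaction held 5nM enzyme and KM-level (10uM) Luciferin-H EGE; it ran 60 min at 37C after NADPH regeneration and a 10 min compound preincubation. Luminescence values were scaled to 57uM ketoconazole as complete inhibition.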

[17] = measured here: cell count channel max response
[18] = measured here: lipid channel max response

O=C1C(Nc2ccccc2)=CC(=O)c2ncccc21
Potency [1]: inactive
Potency [2]: inactive

CCCCCCCCCCCCC/C=C/[C@@H](O)[C@H](CO)NC(=O)CCCCCCCCCCCCCCC
activity change, negative = inhibition [1]: 22% [at 6.83 µM] (inactive)
activity change, negative = inhibition [2]: -18.7% [at 3.88 µM] (inactive)

COc1ccc(C2CC(c3c(O)cc(C)oc3=O)=NCCS2)c(OC)c1 (centres undefined)
Potency [1]: inactive
Potency [2]: inactive

COC1C(O)C(CO)OC1n1cnc2c(NC3CCCCC3)ncnc21 (centres undefined)
Potency [1]: inactive
Potency [2]: inactive

CC(C)NC[C@@H](O)COc1ccc(CCOCC2CC2)cc1
activity change, negative = inhibition ([3]; at 17.2 µM (top of the series)): -7.61% (inactive)
activity change, negative = inhibition ([3]; at 38 µM (top of the series)): 1.38% (inactive)
Potency [4]: 15.8 µM (active) and 12.6 µM (active) and inactive
activity change, negative = inhibition ([5]; at 17.2 µM (top of the series)): -13.9% (inactive)
activity change, negative = inhibition ([5]; at 38 µM (top of the series)): 5.51% (inactive)
activity, negative = inhibition ([6]; at 17.2 µM (top of the series)): 9.37% (inactive)
activity, negative = inhibition ([6]; at 38 µM (top of the series)): 21.1% (inactive)
Potency [7]: > 46 µM (inactive) and > 20.6 µM (inactive)
Potency [8]: > 46 µM (inactive) and > 20.6 µM (inactive)
Potency [9]: inactive
Potency [10]: inactive
activity change, negative = inhibition ([11]; at 25.7 µM (top of the series)): -3.72% (inactive)
activity change, negative = inhibition ([11]; at 57.5 µM (top of the series)): 3.94% (inactive)
max response [11, 17]: 2.99% and 8.52%
max response [11, 18]: -0.358% and 14.4%
Potency [12]: inactive
Potency [13]: inactive
Potency [1]: inactive
Potency [2]: inactive

O=C1CC[C@H](N2C(=O)c3ccccc3C2=O)C(=O)N1
activity change, negative = inhibition ([3]; at 17.2 µM (top of the series)): 0.427% (inactive)
activity change, negative = inhibition ([3]; at 38 µM (top of the series)): -0.244% (inactive)
Potency [4]: inactive
activity change, negative = inhibition ([5]; at 17.2 µM (top of the series)): -1.74% (inactive)
activity change, negative = inhibition ([5]; at 38 µM (top of the series)): -10.1% (inactive)
activity, negative = inhibition ([6]; at 17.2 µM (top of the series)): 3.42% (inactive)
activity, negative = inhibition ([6]; at 38 µM (top of the series)): -18.4% (inactive)
Potency [7]: > 46 µM (inactive) and > 20.6 µM (inactive)
Potency [8]: > 46 µM (inactive) and > 20.6 µM (inactive)
Potency [9]: inactive
Potency [10]: inactive
Potency [14]: inactive
Potency [15]: inactive
Potency [16]: inactive
activity change, negative = inhibition ([11]; at 25.7 µM (top of the series)): -1.97% (inactive)
activity change, negative = inhibition ([11]; at 57.5 µM (top of the series)): -4.08% (inactive)
max response [11, 17]: 11% and -21.2%
max response [11, 18]: 5.6% and -23.7%
Potency [12]: inactive
Potency [13]: inactive
Potency [1]: inactive
Potency [2]: inactive

CCCCCCCCCCCCC/C=C/[C@@H](O)[C@@H](N)CO
Potency [1]: inactive
Potency [2]: 1120 nM (active)
activity change, negative = inhibition [2]: -29.5% [at 3.88 µM] (inactive)

CCCC(=O)Nc1nc2c(ncn2[C@@H]2O[C@H]3COP(=O)(O)O[C@@H]3[C@@H]2OC(=O)CCC)c(=O)[nH]1
Potency [1]: inactive
Potency [2]: inactive

C=C[C@H](N)CCC(=O)O
activity change, negative = inhibition ([3]; at 17.2 µM (top of the series)): -1.55% (inactive)
activity change, negative = inhibition ([3]; at 38 µM (top of the series)): 6.29% (inactive)
Potency [4]: inactive
activity change, negative = inhibition ([5]; at 17.2 µM (top of the series)): -1.05% (inactive)
activity change, negative = inhibition ([5]; at 38 µM (top of the series)): 2.77% (inactive)
activity, negative = inhibition ([6]; at 17.2 µM (top of the series)): -1.55% (inactive)
activity, negative = inhibition ([6]; at 38 µM (top of the series)): -14.6% (inactive)
Potency [7]: > 46 µM (inactive) and > 20.6 µM (inactive)
Potency [8]: > 46 µM (inactive) and > 20.6 µM (inactive)
Potency [9]: inactive
Potency [10]: inactive
Potency [14]: inactive
Potency [15]: inactive
Potency [16]: inactive
activity change, negative = inhibition ([11]; at 25.7 µM (top of the series)): -2.99% (inactive)
activity change, negative = inhibition ([11]; at 57.5 µM (top of the series)): -0.953% (inactive)
max response [11, 17]: 3.82% and -3.83%
max response [11, 18]: 1.97% and -5.49%
Potency [12]: inactive
Potency [13]: inactive
Potency [1]: inactive
Potency [2]: inactive

Nc1ncnc2c1nc(Br)n2[C@@H]1O[C@H]2COP(=O)(O)O[C@@H]2[C@@H]1O
Potency [1]: inactive
Potency [2]: inactive

CCCCC[C@H](O)/C=C/[C@H]1C=CC(=O)[C@@H]1CCCCCCC(=O)O
activity change, negative = inhibition [1]: 16.3% [at 6.83 µM] (inactive)
activity change, negative = inhibition [2]: -11.3% [at 3.88 µM] (inactive)

CCCCCCCCCCCCCCCC(=O)OCC(COP(=O)(O)O)OC(=O)CCCCCCCCCCCCCCC (centres undefined)
activity change, negative = inhibition [1]: 13.2% [at 6.83 µM] (inactive)
activity change, negative = inhibition [2]: -28.1% [at 3.88 µM] (inactive)

CC12CCC3c4ccc(O)cc4CCC3C1CCC2O (centres undefined)
Potency [1]: inactive
Potency [2]: inactive
